Bioassay records deposited in PubChem by National Center for Advancing Translational Sciences (NCATS).
MCF10A rerep: induces DNA re-replication in MCF 10a normal breast cells | MCF 10A DNA re-replication, Hoechst nuclear intensity, 48 h | Potency, µM (top dose mostly 46.1 µM), for inactives: at the top dose activity, positive = re-replication, hits mostly activators | 350,000 compounds, 2.9% hits | AID 624296; note: % of control where 0% means no effect; nearly all actives have a fitted effect of over 50% in size
PINK1 modulator: modulators of PINK1 expression. PINK1 immunofluorescence, high-content cytometry, 24 h. 410,000 compounds, 0.2% hits. Potency, µM (series often up to 76.6 µM), without a hit: top-dose activation (PINK1 increase), actives largely listed as activators; active = well fitted activation curve with a large enough effect; inconclusive = small, poorly fitted or top-dose-only effect; cell line not stated here; note: % of control where 0% means no effect; nearly all actives have a fitted effect of over 65% in size
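Stable cell line, 250 cells/well, 12 h attachment; compounds pinned at 5 concentrations, 24 h; CCCP control. Fixed with nuclear dye, primary antibodies 12 h at 10 degrees C, secondary plus cell stain; laser-scanning cytometer read.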
SW480 rereplic: inducers of DNA re-replication in SW480 colon cancer cells; SW480 DNA re-replication, Hoechst DNA content imaging, 48 h; Potency, µM (doses to about 46.1 µM), without a hit: top-dose re-replication activation, usual class: activators; 340,000 compounds, 1.8% hits; note: % of control where 0% means no effect; nearly all actives have a fitted effect of over 55% in size
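Image-based DNA-content assay: after two days of treatment, nuclei were labelled with the DNA dye Hoechst and imaged, and hits were compounds raising the count of nuclei showing high fluorescence intensity.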
KB-3-1 tox: KB-3-1 parental cell cytotoxicity; 400,000 compounds, 1.4% hits; AID 1347075; KB-3-1 viability, CellTiter-Glo ATP luminescence, 72 h; Potency, µM (top dose mostly 46.1 µM), hits mostly cytotoxic; note: % is set by controls: 0 for no effect and ±100 for the full control effect; nearly all actives have a fitted effect of over 60% in size
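Cytotoxicity in the drug-sensitive parental line KB-3-1 was scored as loss of CellTiter-Glo luminescence following 72 h incubation with compound. Values come from curve fitting of normalized concentration-response data.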
ALOX12 inh: ALOX12 (human) lipoxygenase inhibition; P18054; purified 12hLO, xylenol orange hydroperoxide absorbance; Potency, µM (doses to about 108 µM), without a hit: top-dose activity change, negative = inhibition, actives largely listed as inhibitors; 580,000 compounds, 1.1% hits; AID 1671190; note: % is set by controls: 0 for no effect and ±100 for the full control effect
Target sequence (P18054 whole entry, looked up): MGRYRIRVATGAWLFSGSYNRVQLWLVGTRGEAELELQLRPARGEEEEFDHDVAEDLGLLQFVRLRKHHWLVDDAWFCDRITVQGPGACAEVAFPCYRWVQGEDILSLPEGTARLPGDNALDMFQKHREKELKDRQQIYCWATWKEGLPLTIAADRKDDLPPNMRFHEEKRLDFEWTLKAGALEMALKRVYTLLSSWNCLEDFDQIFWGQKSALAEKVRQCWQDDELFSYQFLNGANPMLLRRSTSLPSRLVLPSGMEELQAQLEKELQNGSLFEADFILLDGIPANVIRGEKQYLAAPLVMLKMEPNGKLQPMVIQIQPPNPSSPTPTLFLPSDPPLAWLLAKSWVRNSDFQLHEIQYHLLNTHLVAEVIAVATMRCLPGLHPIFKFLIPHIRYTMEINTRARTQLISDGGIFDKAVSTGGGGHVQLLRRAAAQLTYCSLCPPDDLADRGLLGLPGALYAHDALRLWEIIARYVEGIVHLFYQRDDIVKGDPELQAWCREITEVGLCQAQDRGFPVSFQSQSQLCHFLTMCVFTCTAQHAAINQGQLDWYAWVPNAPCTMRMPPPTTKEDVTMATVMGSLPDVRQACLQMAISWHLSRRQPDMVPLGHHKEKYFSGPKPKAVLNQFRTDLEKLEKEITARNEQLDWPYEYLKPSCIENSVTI
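Hydroperoxide product was detected by ferrous iron/xylenol orange as the 573 to 405 nm absorbance ratio. Arachidonic acid at 40 uM (final) was turned over for 30 min at room temperature by 150 nM human 12hLO, pH 7.0 Hepes buffer, after 15 min compound preincubation.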
KB-V1 cytotox: KB-V1 MDR subline cytotoxicity; KB-V1 MDR cells viability, CellTiter-Glo, 72 h; Potency, µM (series often up to 46.1 µM), actives largely listed as cytotoxic; 400,000 compounds, 3.4% hits; note: % is set by controls: 0 for no effect and ±100 for the full control effect; nearly all actives have a fitted effect of over 60% in size
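KB-V1 MDR subline cells in DMEM (phenol-red free, 10% FBS) exposed to compounds in qHTS concentration series for 72 h at 37 degrees C. Viability read by CellTiter-Glo luminescence; concentration-effect curves fitted after normalization and correction.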
* marks the source's active call; other numbers are inactive results; i = inactive; ? = inconclusive; / = not tested or not shown; [ ] = another dose, or the depositor's remark. Only some compounds are listed: those with a hit (about 5.8% of all), similar ones and a draw of the others. Unless noted, calls come from the whole dose curve; as a rule, active = well fitted curve in the direction sought with a large enough effect; inconclusive = small, poorly fitted or top-dose-only effect, or another doubt; inactive = no such curve, though single readings can be large; an effect the other way counts as inactive or inconclusive. Potency is the fitted concentration of half-maximal effect.

SMILES	MCF10A rerep	PINK1 modulator	SW480 rereplic	KB-3-1 tox	ALOX12 inh	KB-V1 cytotox
CN1CCN(C2Cc3ccc(F)cc3Sc3cc(F)c(Cl)cc32)CC1 (configuration not stated)	?	-2%	?	?	?	i
Cc1ccnc(NC(=O)c2ccc3c(c2)NC(=O)C(C)S3)c1 (configuration not stated)	3%	2%	5%	18µM*	98%	i
CN(C)/C=N/C(=S)Nc1ccc(Cl)cc1Cl	?	1%	21µM*	i	?	i
CC1CCCC(NC(=O)CCC2CCCO2)C1 (configuration not stated)	/	/	/	/	-4%	/
N#C/C(=C/c1ccccc1)c1nc2ccccc2[nH]1	/	/	/	/	0%	/
Cc1cc(=O)[nH]c2c1c(C)nn2C1CCOC(C)(C)C1 (configuration not stated)	-6%	3%[38.3 µM]	6.5µM*	i	3%	i
O=C(N/N=C/c1ccc(-c2cccc([N+](=O)[O-])c2)o1)[C@H]1C[C@@H]1c1ccccc1	12%	13%	-4%	i	-20%	?
CCN(CC)S(=O)(=O)c1ccc(NCCCn2ccnc2)c([N+](=O)[O-])c1	12%	0%	0%	?	-2%	?
Fc1cccc(-c2cnc([C@@H]3COCCN3C3CCCCC3)[nH]2)c1	/	/	/	/	21%[176 µM]	/
COc1cc(/C=C2\SC(=S)N(CCC(=O)N3CCCCC3)C2=O)cc(OC)c1OC	21µM*	-1%	?	?	-28%	?
CN(Cc1ccc(F)cc1)C(=O)c1cccc(S(=O)(=O)N2CCN(c3ccc(F)cc3)CC2)c1	7%	3%	?	13µM*	?	?
CCCN1CCN(C(=O)c2ccc(Sc3ccc(C)cc3)c(NC(C)=O)c2)CC1	-10%	?	-9%	i	-7%	i
Clc1ccccc1-c1ccc(/C=N/n2cnnc2)o1	-3%	-2%	2%	5.8µM*	-25%	3.3µM*
CC(=O)N/N=C/c1cc([N+](=O)[O-])ccc1OCCOc1ccccc1	4%	-1%	21µM*	i	-5%	i
O=C(COC(=O)c1cc(=O)[nH]c2ccccc12)NC(=O)c1ccccc1	-1%	1%	26µM*	i	1%	i
COc1ccc(-c2ccc3ncc(Nc4ccccc4C)n3n2)cn1	/	/	/	/	6%[176 µM]	/
COC(=O)NC(NC(=S)Nc1ccc([N+](=O)[O-])cc1)C(Cl)(Cl)Cl (configuration not stated)	23%	20µM*	16%	?	?	21µM*
Cc1ccc(Nc2nc3ccccc3c3nnc(C)n23)cc1Cl	/	-2%	/	i	-2%	i
CNS(=O)(=O)c1cccc(C(=O)OCc2cc(Cl)cc3c2OCOC3)c1	?	16%[38.3 µM]	15%	i	-10%	18µM*
O=C(c1ccc(-c2ccccc2)cc1)N(Cc1cccs1)C1CC1	/	/	/	/	-3%	/
O=C(c1ccc(Oc2ccc(C(F)(F)F)cc2[N+](=O)[O-])cc1)N1CCOCC1	9%	-2%	-13%	?	0%	23µM*
Cc1c(Cl)ccc(S(=O)(=O)NCCCn2ccnc2)c1Cl	?	2%	?	i	14%	i
CCn1c(SCCOC)nnc1C1CC1	/	/	/	/	-20%	/
Cc1ccc(OCC(=O)Nc2ccc3[nH]ncc3c2)cc1C	/	/	/	/	14%	/
Cc1ccc2cc(C#N)c(N3CCCN(C(=S)NCCCN(C)C)CC3)nc2c1	3.7µM*	-1%	23µM*	?	?	i
SMILES	MCF10A rerep	PINK1 modulator	SW480 rereplic	KB-3-1 tox	ALOX12 inh	KB-V1 cytotox
Cc1ccc(Cn2ccsc2=NC(=O)COC(=O)c2ccc(O)cc2O)cc1	17%	4%	?	i	9%	i
COc1ccc(C(=O)N2CCCC(c3nc(-c4ccccc4)no3)CCNC(=O)CC2)c(OC)c1 (configuration not stated)	/	/	/	/	-6%	/
O=C(O)c1cccc(NC(=S)NC(NC(=O)c2ccco2)C(Cl)(Cl)Cl)c1 (configuration not stated)	0%	1%	-3%	i	-20%	?
O=C(CSc1nc2ccc(NC(=O)CSc3nnnn3Cc3ccccc3)cc2s1)Nc1ccccc1	?	3%	-3%	i	-7%	i
Clc1cccc(OCCN2CCNCC2)c1	4%	-1%	18µM*	i	?	i
CC(OC(=O)c1cc(-c2cccnc2)nc2ccccc12)C(=O)Nc1ccc2ccccc2c1 (configuration not stated)	16µM*	3%	2%	i	-34%	i
Cc1ccc(C(C(=O)NC2CCCCC2)N(C(=O)Cc2c[nH]c3ccccc23)c2ccccc2)o1 (configuration not stated)	?	25%[38.3 µM]	14%	18µM*	?	4.1µM*
Cc1ccccc1CC(=O)Nc1cccc2cccnc12	/	/	/	/	6%	/
OCCNCc1cc(Br)ccc1OCc1ccc(Cl)cc1Cl	?	-2%	?	?	-20%	15µM*
Cc1nc2cc(NC(=O)c3ccc[n+]([O-])c3)ccc2o1	/	/	/	/	-24%	/
COC(=O)c1sccc1NC(=O)CSc1ccccc1N	?	0%	-54%	i	-12%	i
CC(c1nc2ccccc2[nH]1)n1c(=O)c(-c2ccco2)nc2ccccc21 (configuration not stated)	/	/	/	i	13µM*	i
CSCCC(=O)NCCc1cccs1	/	/	/	/	-3%	/
COc1cc2c(cc1OC)/C(=C/c1ccc(Br)cc1)C(=O)OC2	?	-4%	?	21µM*	?	?
O=C(CN1CCN(CC(=O)N2CCCCCC2)CC1)NCCc1c[nH]c2ccccc12	/	/	/	/	15%	/
Cc1ccc(C)c(S(=O)(=O)N2CCCCC2CCNC(=O)C(=O)NCc2ccccc2)c1 (configuration not stated)	?	11%	?	26µM*	-14%	?
CC1CC(C)CN(C(=O)C2CCN(C(=O)Nc3ccccc3)CC2)C1 (configuration not stated)	4%	-2%	6%	i	1%	21µM*
CCOC(=O)N1CCN(C(=O)c2ccc3c(=O)n(CCc4ccccc4)c(=S)[nH]c3c2)CC1	?	8%	-4%	i	-24%	?
Cc1c(C(=O)N2CCc3ccccc32)oc2ccccc12	3%	4%	19%	i	0%	18µM*
COc1ccc2c(c1)c(C(C(=O)O)N1C[C@H](C)C[C@H](C)C1)cn2CC(=O)O (some centres not stated)	/	/	/	/	-45%	/
N/N=C1\CCCc2c1[nH]c1ccc([N+](=O)[O-])cc21	-14%	2%	?	?	91%	4.6µM*
O=C(Cn1nnc(-c2ccc3c(c2)OCO3)n1)Nc1ccccc1C(=O)O	?	-1%	0%	/	22µM*	/
O=C(CN1CCC(C(=O)c2ccc(F)cc2)CC1)Nc1ccccc1	2%	0%[38.3 µM]	1%	i	17%	4.6µM*
